# Shown are actives, neighbours in structure and some others; about 9.2% of the full set was active somewhere.
# SMN2 splice up – increases expression of the SMN2 splice variant; 210,000 compounds, 2.8% hits; Potency, µM (doses to about 46.1 µM), for the others: top-dose activity change, positive = activation, actives largely listed as activators; HEK293 SMN2-luciferase splicing reporter, luminescence, 30-36 h; further: % of control where 0% means no effect; nearly all actives have a fitted effect of over 55% in size
#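 qHTS luciferase splicing reporter: luminescence rises when SMN2 exon 7 is included in transfected HEK293 cells. Compound exposure lasted 30-36 h at 37C, with 4.5 mM final sodium butyrate as control, followed by a ONE-Glo read.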
# FLuc counter – firefly luciferase modulation, counter-screen for miR-21 project; Potency, µM (series often up to 57.5 µM), for the others: at the highest dose activity change, negative = inhibition, usual class: inhibitors; 360,000 compounds, 6.9% hits; P08659; purified FLuc, Km substrates, luminescence inhibition;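 further: plate controls were vehicle for no effect and reference inhibitor for full effect; nearly all actives have a fitted effect of over 55% in size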
# Target sequence (P08659 whole entry, looked up): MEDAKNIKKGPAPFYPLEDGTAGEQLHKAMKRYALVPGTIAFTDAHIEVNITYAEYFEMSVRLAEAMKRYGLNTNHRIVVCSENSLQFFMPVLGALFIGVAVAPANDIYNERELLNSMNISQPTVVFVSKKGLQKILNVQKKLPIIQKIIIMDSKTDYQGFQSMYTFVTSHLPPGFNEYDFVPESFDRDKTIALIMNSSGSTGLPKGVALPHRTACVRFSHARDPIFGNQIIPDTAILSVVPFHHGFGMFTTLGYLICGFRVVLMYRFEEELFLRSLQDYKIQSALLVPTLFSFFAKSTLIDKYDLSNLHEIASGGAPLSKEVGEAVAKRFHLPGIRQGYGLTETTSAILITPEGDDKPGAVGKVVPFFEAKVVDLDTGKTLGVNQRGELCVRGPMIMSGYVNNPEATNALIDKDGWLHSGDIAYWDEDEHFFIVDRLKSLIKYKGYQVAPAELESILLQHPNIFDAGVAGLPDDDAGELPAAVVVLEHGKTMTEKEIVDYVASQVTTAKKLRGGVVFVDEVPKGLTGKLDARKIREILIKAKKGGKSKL
#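 Purified P. pyralis luciferase (10nM final) with 10uM D-luciferin and 10uM ATP (Km levels) in 50mM Tris acetate pH 7.5, 10mM Mg acetate, 0.01% Tween-20, 0.05% BSA; qHTS 6-point titration, ~60 µM downward; luminescence read.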
# ELG1 DNA repair – blocks ELG1-dependent DNA repair in HEK293T cells; 330,000 compounds, 2.3% hits; Potency, µM (highest dose often 46.1 µM), for the others: top-dose activity change, negative = inhibition, hits mostly inhibitors; HEK293T ELG1-luciferase reporter, luminescence, 16 h; DNA damage induced by 5-fluorouridine; AID 504467; further: on the % scale 0 is the no-effect control and ±100 the full control effect; nearly all actives have a fitted effect of over 55% in size
#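 Step one: seed 2,000 cells per well. Step two: pin-transfer compound or DMSO alongside 5-fluorouridine. Step three: incubate 16 hr, 37 °C, 5% CO2. Step four: add ONE-Glo, wait 30 min, read luminescence.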
# NPC1 promoter act – activates the NPC1 promoter; Huh7 NPC1 promoter luciferase reporter, 24 h; Potency, µM (titrated, usually from 9.22 µM), inactives show top-dose activation, actives largely listed as activators; 320,000 compounds, 2.4% hits; AID 485313; further: % of control where 0% means no effect; nearly all actives have a fitted effect of over 60% in size
#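 Compounds in DMSO were transferred onto Huh7 NPC1-luciferase reporter cells pre-incubated 2 h; after 24 h at 37 °C, Amplite reagent was dispensed and luminescence recorded 10 min later.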
# Rab9 promoter act – Rab9 promoter activation. Huh7 Rab9 promoter-luciferase reporter, luminescence, 24 h. Potency, µM (highest dose often 9.22 µM), for the others: at the highest dose activation, negative = inhibition, actives largely listed as activators. 320,000 compounds, 2.8% hits; further: % of control where 0% means no effect; nearly all actives have a fitted effect of over 60% in size
#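 Rab9 promoter-driven luciferase in stably transfected Huh7 cells; 1500 cells/well rested 2 h, exposed to compound in DMSO for 24 h at 37 °C, 5% CO2. Luminescence read 10 min after adding luciferase reagent at ambient temperature.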
# ELG1 genotox – induces genotoxicity in HEK293T cells with luciferase-tagged ELG1; 330,000 compounds, 1.3% hits; Potency, µM (doses to about 46 µM), without a hit: at the top dose activity change, positive = activation, usual class: activators; HEK293T ELG1-luciferase reporter, luminescence, 16 h; AID 504466; further: % of control where 0% means no effect; nearly all actives have a fitted effect of over 60% in size
#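 DMSO vehicle served as control against compound-treated ELG1-luciferase HEK293T cells; exposure lasted 16 hr at 37 °C and 5% CO2, followed by ONE-Glo luminescence detection after 30 min.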
# Starred values were filed as active, the others as inactive; ? = inconclusive; . = no result given; [ ] = another dose, or the depositor's remark. The call rests on the fitted dose curve; in most records, active means well fitted curve in the direction sought with a large enough effect; inconclusive means small, poorly fitted or top-dose-only effect, or another doubt; inactive means no such curve, though single readings can be large; an effect the other way counts as inactive or inconclusive. Potency means the concentration at half of the fitted maximal effect.
SMILES,SMN2 splice up,FLuc counter,ELG1 DNA repair,NPC1 promoter act,Rab9 promoter act,ELG1 genotox
COc1ccc(-n2nc(C(=O)NCC(=O)N3CCCC(C)C3)c3ccccc3c2=O)cc1 (stereo not drawn),.,5.4µM*,1%,-24%,17%,-6%
Cc1ccc(C2=NNC(C(O)C(O)C(O)C(C)O)S2)cc1 (stereo not drawn),-3%,24µM*,?,27%,17%,?
Cc1cc(C)n2nc(C(=O)Nc3ccc4c(c3)OCO4)nc2n1,?,24µM*,?,19%,29%,?
CCc1sc(C(=O)Nc2ccc(OC)c(S(=O)(=O)N3CCOCC3)c2)cc1C,.,.,8.2µM*,.,.,-5%
O=C(Nc1nc2ccccc2[nH]1)c1ccc(Cl)c(S(=O)(=O)N2CCCC2)c1,-19%,12µM*,?,?,28%,7%
Fc1ccc(-c2cn3cc(Cc4ccc(Cl)cc4)sc3n2)cc1,3.2µM*,3µM*,.,.,.,.
CSc1nnc2c3c4c(sc3nc(-n3nc(C)cc3C)n12)COC(C)(C)C4,.,-3%,13µM*,10%,-6%,1%
N#Cc1ccsc1NC(=O)COC(=O)c1ccc(NC(N)=O)cc1,13µM*,5.4µM*,?,1.1µM*,?,21µM*
N/C(=N\OC(=O)C12CC3CC(CC(C3)C1)C2)c1cccnc1,24%,15µM*,19%,9%,7%,3%
CCOC(=O)CC(Nc1nc(N2CCOCC2)nc(N2CCOCC2)n1)c1ccccc1Cl (stereo not drawn),-22%,1%,9.2µM*,-6%,-6%,-3%
COc1ccc(/C=C2\OC(=O)c3c(OC)cccc32)cc1OC,?,1.1µM*,?,2.8µM*,2.8µM*,?
CCN(CC)c1ccc(NC(=O)c2ccco2)cc1,3.2µM*,3µM*,?,1.6µM*,?,1.8µM*
O=C(NC1CCCC1)c1ccc(CN2CCOCC2)cc1,-1%,-5%,?,9%,16%,12%
COc1ccc(-n2nc(C(=O)NCC(=O)N3CCCCCC3)c3ccccc3c2=O)cc1OC,.,6.7µM*,-2%,12%,2%,-5%
Cn1ccc2cc(-c3ccc4ncnc(NCc5cccnc5)c4c3)ccc21,.,19µM*,.,-3%,-2%,.
Cc1ccccc1COc1ccc(-c2nnn(CC(=O)O)n2)cc1,.,17µM*,14%,-10%,-1%,3%
Cc1ccc(C(=O)ONc2ccc(N=O)cc2)cc1,-8%,0.03µM*,14%,1%,-1%,-3%
COc1cc2c(cc1OC)-c1cc(NC3CCCC3)nc(=O)n1CC2,.,-9%,?,-1%,-4%,?
CCOC(=O)c1nn(-c2ccc(C)c(C)c2)cc1O,0%,4.3µM*,?,?,15%,6.5µM*
O=C1CN(C(=O)NCC(=O)N2CCCC2)c2ccccc2N1,.,-3%,24%,1%,14%,1%
O=C(Nc1cccc(Br)c1)c1ccc(OC2CSC2)cc1,74%,2.7µM*,?,?,2.2µM*,3.3µM*
CCC(C(=O)Nc1ccc2c(c1)OCCO2)n1nnc2ccccc2c1=O (stereo not drawn),.,13µM*,?,3.2µM*,?,?
COc1ccc(CN2C(=O)CN=C2Nc2cc(C)ccc2C)cc1,-21%,-1%,?,13%,30%,18µM*
COc1cccc(CNC(=O)CSc2nnc3c(n2)[nH]c2ccccc23)c1,.,-3%,-3%,-1%,3%,-6%
COC(=O)CNC(=S)NC(=O)c1ccc(C(C)(C)C)cc1,2%,13µM*,11%,-1%,-2%,5%
SMILES,SMN2 splice up,FLuc counter,ELG1 DNA repair,NPC1 promoter act,Rab9 promoter act,ELG1 genotox
COCCCNC(=O)CCCn1c(=O)c2ccccc2n(Cc2cccc([N+](=O)[O-])c2)c1=O,-8%,1%,0%,-5%,-6%,0%
CN(C)S(=O)(=O)N1CCC(c2ccc(F)cc2)C(COc2ccc3c(c2)OCO3)C1 (stereo not drawn),-22%,-1%,16µM*,1%,8%,-3%
CN1C(=O)c2cccc(NCCCCCCN3C(=O)c4ccccc4C3=O)c2C1=O,-51%,-1%,15µM*,-3%,-10%,4%
CN(Cc1ccsc1)C(=O)CCc1nnc(Cc2c[nH]c3ccccc23)o1,.,-13%,11%,-2%,-2%,3%
N=C(N)c1ccc(/C=C\c2ccc(C(=N)N)cc2)cc1,-1%[9.22 µM],.,.,.,.,.
O=C(NCc1ccc2c(c1)OCO2)c1cccc(S(=O)(=O)N2CCCC2)c1,.,-4%,-11%,-2%,1%,-4%
CCOC(=O)N1CCN(C(=O)/C=C/c2ccc(OC)cc2)CC1,.,?,11%,-3%,-1%,2%
CCCC(=O)Nc1cccc(-c2cn3cccnc3n2)c1,7%,-19%,?,4%,-4%,9%
O=C(NCCCCCCNC(=O)c1ccccc1O)c1ccccc1O,.,-11%,10µM*,1%,3%,-12%
O=C1C2C3C=CC(C4CC34)C2C(=O)N1/N=C/c1ccc([N+](=O)[O-])s1 (stereo not drawn),16%,-20%,?,?,?,9%
O=C(O)c1cc2nc(-c3cccs3)cc(C(F)(F)F)n2n1,7%,-12%,-1%,0%,3%,-4%
CCc1cccc(NC(=O)c2ccc3c(=O)n4c(nc3c2)CCCCC4)c1,.,13µM*,-19%,?,23%,-8%
CN(C(=O)COC(=O)/C=C/c1ccc(S(=O)(=O)N2CCc3ccccc32)cc1)C1CCS(=O)(=O)C1 (stereo not drawn),7%,-4%,-1%,-3%,-7%,8%
COc1ccc(-c2csc3nc(-c4cccnc4)nc(Cl)c23)cc1OC,-105%,-15%,?,-8%,-4%,-3%
Cn1c(OCc2ccc3c(c2)OCO3)nc2c1c(=O)n(Cc1ccc(Cl)c(Cl)c1)c(=O)n2C,-39%,9%,-3%,1%,-3%,1%
COc1ccc(S(=O)(=O)N2CCCCCC2)cc1NC(=O)CN(C)Cc1ccc2c(c1)OCO2,.,.,21µM*,-7%,-6%,-6%
Cc1cccc(-c2nc3cc(NC(=O)c4ccc(OCC(C)C)cc4)ccc3o2)c1,6%,-5%,.,.,.,.
CCOC(=O)CC1C(=O)NCCN1C(=O)c1cccc(OC)c1 (stereo not drawn),.,-1%,-4%,2%,-6%,0%
COc1ccc(C2OC3=C(Nc4cc(C)c(C)cc4N3)C2=O)cc1 (stereo not drawn),.,?,?,3.5µM*,2.8µM*,?
COc1cc(NC(=O)CN(C)Cc2ccc(OC(F)F)cc2)c(C)cc1[N+](=O)[O-],.,-1%,?,-3%,0%,-7%
Cc1ccc(NC(=O)C2CCCN2C(=O)OCc2ccccc2)c(O)c1 (stereo not drawn),.,-1%,-1%,1%,0%,-1%
CNS(=O)(=O)c1cn(CC(=O)Nc2ccc(F)cc2F)cc1S(=O)(=O)NC,.,-6%,.,.,.,.

# Compound activity as filed in PubChem BioAssay.
